# From PubChem
# HT1080 IDH1KD tx: qHTS for induction of synthetic lethality in tumor cells producing 2HG: qHTS for the HT-1080-IDH1KD cell line; HT-1080 IDH1 knockdown viability, ATP luminescence, 48 h; Potency, µM (titrated, usually from 46.1 µM), for inactives: at the top dose activity, negative = toxicity, hits mostly cytotoxic; 2% of 360,000 active;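 further: 0% = DMSO wells and -100% = cell-free medium wells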
#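 CellTiter-Glo luminescence after 48 h compound exposure at 37 degrees C of IDH1-knockdown HT-1080 cells in 5% FBS RPMI. %Activity scaled between DMSO wells and cell-free media wells, with curves fitted and assigned curve classes.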
# KB-3-1 tox: qHTS assay for MDR1-selective chemotherapeutics: Primary screen using the parental adenocarcinoma cell KB-3-1 | AID 1347075, 2019 | Potency, µM (series often up to 46.1 µM), actives largely listed as cytotoxic | 1.4% of 400,000 active | KB-3-1 viability, CellTiter-Glo ATP luminescence, 72 h; further: nearly all actives have a fitted effect of over 60% in size
#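 72 h, 37 °C compound treatment of KB-3-1 parental cells; CellTiter-Glo added, 10 min, luminescence read. Data corrected against DMSO-only plates and normalized before curve fitting.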
# KB-V1 MDR tox: qHTS assay for MDR1-selective chemotherapeutics: Primary screen using the drug-selected MDR subline cells KB-V1. KB-V1 MDR cells viability, CellTiter-Glo, 72 h. Potency, µM (highest dose often 46.1 µM), most hits filed as cytotoxic. 3.4% of 400,000 active. AID 1347076, 2019; further: nearly all actives have a fitted effect of over 60% in size
#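 Drug-selected KB-V1 cells, grown in DMEM lacking phenol red with 10% FBS, receive compound titrations; after three days at 37 degrees C, surviving cell ATP is quantified by CellTiter-Glo luminescence and responses normalized and curve-fitted.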
# HT1080-NT tox: qHTS for induction of synthetic lethality in tumor cells producing 2HG: qHTS for the HT-1080-NT fibrosarcoma cell line. HT-1080-NT fibrosarcoma viability, CellTiter-Glo ATP luminescence, 48 h. Potency, µM (titrated, usually from 46.1 µM), for the others: at the top dose activity, negative = less viability, actives largely listed as cytotoxic. 1.6% of 360,000 active;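 further: NT is the 2HG producing partner of a matched IDH1 knockdown line; 0% = DMSO-treated cells and -100% = media-only wells without cells; nearly all actives have a fitted effect of over 55% in size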
#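 Viability by CellTiter-Glo luminescence after 48 h compound exposure at 37C of HT-1080-NT cells (750/well, RPMI, 5% FBS). % activity scaled between DMSO wells and medium-only wells, then curve-fitted and categorized by curve class.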
# * = called active by the depositor; i = inactive; ? = inconclusive; . = no result given. In the library only some 5.7% were active in any assay of this set; here they are far more common. The call rests on the fitted dose curve; in most records, active means well fitted curve in the direction sought with a large enough effect; inconclusive means small, poorly fitted or top-dose-only effect, or another doubt; inactive means no such curve, though single readings can be large; an effect the other way counts as inactive or inconclusive. Unless noted, on the % scale 0 is the no-effect control and ±100 the full control effect; potency means the concentration at half of the fitted maximal effect.
SMILES,HT1080 IDH1KD tx,KB-3-1 tox,KB-V1 MDR tox,HT1080-NT tox
C=CCn1c(O)c(C(C)=NCc2cc(OC)cc(OC)c2)c(=O)[nH]c1=O,5.8µM*,5.2µM*,3.3µM*,3.7µM*
Cc1ccc(-c2cc(-c3ccccc3)cc(-c3ccccc3)[n+]2-c2ccccc2)cc1,12µM*,?,i,?
CCCCCCn1c(=O)c(C(=O)Nc2nc(CC(=O)OCC)cs2)c(O)c2ccccc21,-6%,?,2.1µM*,2%
CCOC(=O)[C@]12Cc3cc(Cl)ccc3[C@H]1N(CC(=O)OC)C(=O)c1ccccc12,7.3µM*,3.7µM*,12µM*,5.8µM*
CC(=O)Nc1cnc(-c2ccccc2O)cn1,-11%,i,i,?
COc1cc(C2C(C#N)=C(N)Oc3cc(O)ccc32)cc(OC)c1OC (stereo not given),?,2.9µM*,?,0.56µM*
O=C1NC(=O)C(Nc2ccccc2)C(=O)N1,14%,i,i,-1%
CCOC(=O)c1ccc(-[n+]2c(-c3ccccc3)cc(-c3ccccc3)cc2-c2ccccc2)cc1,23µM*,i,i,18µM*
CSCCC(c1nnnn1-c1ccc2c(c1)OCCO2)N1CCC(n2c(=O)[nH]c3ccccc32)CC1 (stereo not given),?,i,?,?
O=c1c2ccccc2nc(/C=C/c2ccccc2)n1-c1ccccc1O,-28%,i,i,-23%
COc1cc(OC)c(/C=C2\C(=O)Nc3ccccc32)c(OC)c1,2.6µM*,4.1µM*,8.2µM*,?
O=C(Nc1cccc(C(F)(F)F)c1)c1cccn(Cc2ccc3c(c2)OC(F)(F)O3)c1=O,-7%,i,i,-5%
Cc1cc(OCC(=O)NCc2ccc(S(N)(=O)=O)cc2)c2c3c(c(=O)oc2c1)CCC3,9%,i,i,22%
O=C(/C=C/c1ccc(F)cc1)NC(=S)N1C[C@H]2C[C@H](C1)c1cccc(=O)n1C2,8%,i,i,-3%
COC1=C(C)C(=O)c2c(c(COC(N)=O)c3n2C[C@@H]2[C@@H]3N2C)C1=O (stereo not given in full),.,i,?,.
O=C1C(=Cc2cn(-c3ccccc3)nc2-c2ccc(OCc3ccc(Cl)cc3)cc2)SC(=S)N1CCS(=O)(=O)O,-23%,8.2µM*,?,?
COc1ccc(NC(=O)CSc2nnc(Cc3cccn3C)n2CCc2ccccc2)c(OC)c1,?,i,3.3µM*,?
COc1ccc(NC(=O)Cn2c3ccccc3c3nc4n(c(=O)c32)CCS4)cc1,?,i,i,?
O=C(CN1CCOCC1)c1ccc2ccccc2c1,.,?,i,.
CCC(=O)[C@@H](C)[C@@H](O)[C@H](C)C[C@@H](C)C1OC(=O)C[C@@]2(O)CC=C(C)C(O2)C(C)=CCCC[C@H](O[C@H]2C[C@@H](OC(N)=O)[C@H](O)[C@@H](C)O2)C=C[C@H](C)C[C@H]1C (stereo not given in full),21µM*,0.65µM*,?,12µM*
C[n+]1c(-c2ccccc2)cc(-c2ccc(Cl)cc2)cc1-c1ccccc1,?,?,i,?
CC(=O)C1C(N2CC2)CC2C3CCC4=CC(=O)CCC4(C)C3CCC21C (stereo not given),-14%,?,?,-1%
NCc1cc(=O)[nH]o1,6%,i,i,25%
Cc1ccc2scc(N3CCN(C)CC3)c(=O)c2c1,.,i,i,.
CC(C)c1ccc(OCC(=O)N2CCN(CCc3ccncc3)CC2)cc1,.,i,i,.
SMILES,HT1080 IDH1KD tx,KB-3-1 tox,KB-V1 MDR tox,HT1080-NT tox
COc1cccc(C(C)(O)c2nc(-c3cccc(F)c3)cs2)c1 (stereo not given),-23%,i,i,?
Cc1ccccc1N1CCN(Cc2c[nH]c3ccccc23)CC1,1.3µM*,i,i,?
CCOC(=O)C1(c2ccccc2)CCN(CC(=O)Nc2cccc3ccccc23)CC1,-2%,i,3.7µM*,2%
COc1cccc(CCNCc2cccc(C(F)(F)F)c2)c1,-16%,i,i,-21%
CCc1ccc(NP(=O)(Oc2ccccc2F)Oc2ccccc2F)cc1,23µM*,i,i,18µM*
CCC(=O)O[C@H]1CC[C@H]2[C@@H]3CCC4=CC(=O)CC[C@]4(C)[C@H]3CC[C@]12C,.,i,?,.
CN(C)C(=O)C(CCN1CCC(O)(c2ccc(Cl)cc2)CC1)(c1ccccc1)c1ccccc1,8.2µM*,i,?,18µM*
Cc1ccc(C(O)(C(=O)OC(C)C)C(O)c2ccccc2)cc1 (stereo not given),4%,i,i,-3%
O=C(c1cc(C(=O)NCc2ccccc2)c(=O)n(Cc2ccccc2)c1)c1cc(Cl)ccc1O,-24%,?,18µM*,-20%
COC(=O)C1=C(c2ccc(-c3ccccc3)c(F)c2)C[C@@H]2CC[C@H]1N2C(=O)NCCO,-1%,?,?,9%
N#CC1c2ccccc2-n2nncc2CN1Cc1cc(Cl)cc(Cl)c1 (stereo not given),6.5µM*,5.8µM*,?,8.2µM*
CCOC(=O)c1c(C)n(Cc2ccc(F)cc2)c2ccc(O)cc12,-3%,?,16µM*,-8%
CC(C)n1c(/C=C/[C@@H](O)C[C@@H](O)CC(=O)O)c(-c2ccc(F)cc2)c2ccccc21,1.5µM*,15µM*,18µM*,1.5µM*
C=C(C)[C@@H]1CC[C@]2(C(=O)O)CC[C@]3(C)C(CCC4[C@@]5(C)CC[C@H](O)C(C)(C)C5CC[C@]43C)C12 (stereo not given in full),?,?,i,?
COc1ccc(-c2nc(CN3C(=O)CN=C(c4ccccc4)c4ccccc43)c(C)o2)cc1,.,15µM*,?,.
Clc1ccc(C(Cn2ccnc2)OCc2csc3c(Cl)cccc23)c(Cl)c1 (stereo not given),21µM*,i,?,?
S=C(NCCc1ccccc1)N1Cc2ccccc2-n2nncc2C1,-11%,i,i,-17%
Cc1nc2ccccc2c(=O)n1/N=C/c1cc(Br)cc(Br)c1O,?,i,i,-25%
Cn1c(O)c(C(=Nc2ccccc2)SCc2ccc(Cl)cc2)c(=O)n(C)c1=O,?,?,5.2µM*,?
COC(=O)C1=C(c2ccc(OCc3ccccc3)cc2)C[C@@H]2CC[C@H]1N2C(=O)NCc1ccccc1OC,-25%,21µM*,?,-14%
Nc1c(C(=O)NCCc2ccccc2)c2nc3ccccc3nc2n1CCN1CCOCC1,?,i,23µM*,18µM*
COc1ccc(-n2c(/C=C\c3ccccc3F)nc3ccccc3c2=O)c(OC)c1,.,i,i,.
c1ccc(-c2cc(-c3ccccc3)[n+](-c3ccccc3)c(-c3ccccc3)c2)cc1,5.8µM*,4.6µM*,i,3.7µM*
